Laboratory results as given in PubChem BioAssay AID2716 (Broad Institute, 2010).
In all, about 320,000 compounds went through this assay and about 3,300 (1%) were called active. The full list was thinned out, with actives kept by preference. Values without a mark were called inactive.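 How the source made its calls: active means every valid replicate shows activation above 250% relative to neutral control wells; inactive means the rest, any valid replicate at or below 250%.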

test: restored growth of temperature-sensitive Mot1-301 yeast – S. cerevisiae, ATP luminescence, 38.5C, SUMOylation pathway inhibitor project, primary screen (AID 2716);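 further: OY570 slx delta 5 strain wells were the positive control but not used for scaling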; conditions: S. cerevisiae Mot1-301 growth rescue, at 18.8 µM, stronger effect = higher value, percent above DMSO median, 100 means doubled

Structure (SMILES)	growth rescue
Cc1ccccc1NC(=O)C(C)OC(=O)CCC(=O)N(CC(C)C)c1c(N)n(CC(C)C)c(=O)[nH]c1=O (stereo not given)	-16.2%
COC(=O)C1(S(=O)(=O)C2(C(=O)OC)CCCC2)CCCC1	-10%
CCOC(=O)c1ccc(NC(=S)N2CCN(c3ccccn3)CC2)cc1	4.51%
CC12CN(NC(=O)c3ccc(Cl)cc3)C3(C#N)CC1CCC23C (stereo not given)	42.1%
Cc1ccc(NC(=O)CCNC(=O)c2ccc([N+](=O)[O-])cc2)cc1S(=O)(=O)N1CCOCC1	-3.52%
Cc1cccn2c(=O)c3cc(C(=O)NCC4CCCO4)c(=N)n(Cc4ccc(F)cc4)c3nc12 (stereo not given)	-5.43%
COc1cc(/C(=C/c2ccccc2)c2ccccc2)c2c(c1)oc1ccccc12	1.69%
COC(=O)C1[C@H]2SC(C)(C)C(C(=O)OC)N2C(=O)N1Cc1nc2ccccc2s1 (stereo not given in full)	-13.8%
CCc1cc(=O)oc2cc(C)cc(OC(C)C(=O)O)c12 (stereo not given)	-0.434%
O=C(NCc1ccccc1Cl)NC(=O)c1csc([N+](=O)[O-])c1	-7.29%
CC(=C/c1ccccc1)/C=N/NC(=O)c1cc(C)oc1C	2.01%
O=C(Nc1ccccc1N1CCN(c2ccccc2)CC1)c1cccc(F)c1	516% (active)
COc1ccccc1N1CCN(C(=O)C(=O)N/N=C/c2ccccc2F)CC1	490% (active)
O=C(c1cccnc1)N1CCN(S(=O)(=O)c2cccs2)CC1	-2.05%
NS(=O)(=O)c1ccc(CNC(=S)NC(=O)c2ccco2)cc1	-10.3%
CC1CCN(Cc2nc3c(c(=O)n(C)c(=O)n3C)n2CCc2ccccc2)CC1	768% (active)
CC(=O)Nc1ccc(/C(C)=N/NC(=O)CN(c2ccccc2Br)S(C)(=O)=O)cc1	-7.93%
Cc1c(Br)cc(C(=O)N2CCCCCC2)c(C)c1C	15.2%
CC(=O)c1cc(CN2CCC(n3nccc3NC(=O)c3ccccc3Cl)CC2)cs1	13.8%
CCOC(=O)[C@@H]1[C@H]2COc3ccc(Br)cc3[C@H]2N2C(=O)N(c3ccc(C)cc3)C(=O)[C@@]12C	5.35%
CCOC(=O)c1ccc(N2C(=O)CC(N(C)Cc3ccccc3)C2=O)cc1 (stereo not given)	94.8%
COc1ccc(C(C)=O)cc1CN1C(=O)NC2(CCCCC2C)C1=O (stereo not given)	115%
CCOCCCNCc1ccc(OCc2ccc(F)cc2)c(OC)c1	445% (active)
Cn1cncc1C#Cc1c(-c2ccsc2)sc2ccccc12	17.7%
NC(=O)c1nnsc1-c1ccc(-c2snnc2C(N)=O)cc1	18.5%
O=C(O)Cc1ccc(-c2ccccc2)cc1	403% (active)
C[C@H](CO)N1C[C@H](C)[C@@H](CN(C)C(=O)NC2CCCCC2)Oc2ccc(NC(=O)c3ccncc3)cc2C1=O	-1.03%
COc1ccc(OC)c(NC(=O)CSc2nc(-c3ccccc3)cc(=O)[nH]2)c1	371%
COc1ccc(/C=N/OCc2ccccc2C#N)c(OC)c1	31.4%
CCCC[C@H]1COCCS(=O)(=O)N1Cc1cccc(Cl)c1	-7.4%
